# Vaccinia Venus: inhibitors of vaccinia virus (Venus reporter) | Vaccinia virus Venus reporter expression, fluorescence | AID 720580 | Potency, µM (titrated, usually from 36.5 µM), actives largely listed as inhibitors | hit rate 0.46% among 330,000; calls by dose curve; tested in A549 cells; note: nearly all actives have a fitted effect of over 30% in size
# HCV inh: blocks hepatitis C virus; Huh7.5.1 HCVcc-Cre infection, luciferase reporter, 44 h; Potency, µM (titrated, usually from 41.8 µM), hits mostly inhibitors; hit rate 3.4% among 340,000; AID 651820; active = well fitted inhibition curve with a large enough effect; inconclusive = small, poorly fitted or top-dose-only effect, or another doubt; inactive = no such curve, though single readings can be large or run the other way
#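 Whole-lifecycle infectious HCVcc-Cre system; cells 1,000/well, compound then virus (~0.5 moi) added 4 h after plating, 44 h culture. Luciferase read 15 sec following 15 min substrate incubation, room temp.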
# VACV mCherry inh: vaccinia inhibition (mCherry reporter) | Vaccinia virus mCherry reporter infection, fluorescence | Potency, µM (top dose mostly 36.5 µM), most hits filed as inhibitors | hit rate 0.63% among 310,000; calls by dose curve; tested in A549 cells; note: nearly all actives have a fitted effect of over 35% in size
# Numbers stand for hits; . = inactive; ? = inconclusive; / = not tested or not shown; [ ] = dose if it differs, or a comment. Sampled rows, rich in hits. Any-hit rate of the full collection: about 3.3%.
SMILES,Vaccinia Venus,HCV inh,VACV mCherry inh
COc1ccc(OC)c(NC(=O)c2c(NCc3ccc(N(C)C)cc3)sc3c2CCCC3)c1,.,/,.
O=S(=O)(c1ccc(Cl)cc1)c1snnc1-c1ccccc1,?,13µM,?
COc1ccc(OCCOCCN2CCN(C)CC2)cc1,/,.,/
CCN(CC)S(=O)(=O)c1ccc(-c2nnc(SCc3nnc(-c4ccc(C)cc4)o3)n2CC)cc1,/,.,/
COc1ccc(C(=O)Cn2cc[n+](C)c2)cc1,.,11µM,.
COc1ccccc1C(=O)Nc1ccc2nc(SCCOc3ccccc3C)sc2c1,.,/,.
COc1ccc(Br)cc1CN1CCCCCC1,.,.,.
CC1(C)N=C(N)N=C(N)N1c1ccc(OCC(=O)Nc2ccccc2)c(Cl)c1,?,/,3.98µM
Cc1ccc(CN2C(=O)C(CC(C)C)Nc3ncnc(N4CCN(c5ccccn5)CC4)c32)cc1 (stereo not drawn),?,?,28µM
CC(C)Cc1nnc(NC(=O)c2ccc3c(c2)OCCO3)s1,/,.,/
O=[N+]([O-])c1ccc(N/N=C/c2cn(-c3ccccc3)nc2-c2ccccc2)cc1,.,.,.
COC(=O)c1ccc(CSc2nc3c([nH]c4ccccc43)c(=O)n2-c2cccc(OC)c2)o1,.,/,.
O=C(Nc1ccc(O)cc1)c1cccc(Oc2ccc([N+](=O)[O-])cc2)c1,.,11µM,?
CC(C)=CCC/C(C)=C/CC/C(C)=C/CCC1(C)CCc2cc(O)ccc2O1 (stereo not drawn),.,/,.
O=C(CCCCCn1c(SCc2ccncc2)nc2ccccc2c1=O)NCc1ccco1,/,10µM,/
Cn1c(=N)n(CC(O)c2cccc3ccccc23)c2ccccc21 (stereo not drawn),.,11µM,/
COc1ccc(-c2nc(-c3ccncc3)no2)cc1OC,/,.,/
CCN1CCN(c2ncc(C(=O)Nc3ccccc3C(=O)OC)c3ccccc23)CC1,.,7.9µM,?
CC(C)(C)c1ccc(C(=O)Nc2ccc(Cl)cc2)cc1,.,.,.
COc1cc(C)c2occ(/C(C)=N\O)c2c1,/,8.9µM,/
CCNc1nc(N2CCCN(C)CC2)nc2cc(OC)c(OC)cc12,.,/,?
COc1cccc(CNC(=O)COC(=O)c2c(C)nn(-c3ccccc3)c2Cl)c1,.,.,.
CC(=O)Nc1ccc(S(=O)(=O)Oc2ccc(/C=N/NC(=O)c3ccc(Cl)cc3)cc2)cc1,.,4µM,?
CC[C@@H](C)[C@H](CNC)NC[C@@H](Cc1cccc2ccccc12)NCCc1cccc(C(F)(F)F)c1,?,.,?
CC(C)(C)OC(=O)N1CCC(c2c(C(=O)N3CCOCC3)cnn2-c2cccc(F)c2)CC1,.,/,.
SMILES,Vaccinia Venus,HCV inh,VACV mCherry inh
Cc1ccc(-c2nnc(Nc3ccc(O)cc3)c3ccccc23)cc1S(=O)(=O)N1CCN(C)CC1,.,/,?
Cc1cc(C)c(NC(=O)CCCn2c(=O)oc3ccccc32)c(C)c1,/,.,/
COCCN(CCOC)C(=S)Nc1ccccc1,.,1.8µM,.
Cc1ccc(-c2nnc3ccc(SCC(=O)OCc4ccccc4)nn23)cc1,.,/,.
CC(=O)N1CCN(c2ccc(NC(=O)c3ccco3)cc2Cl)CC1,.,.,.
CCOc1ccc2nc(NC3=NC(c4ccc(OC)cc4)CC(=O)N3)nc(C)c2c1 (stereo not drawn),.,8.9µM,.
CC(C)CC1Nc2ncnc(N3CCOCC3)c2N(Cc2ccccc2)C1=O (stereo not drawn),.,.,.
C=C(C)CN(Cc1ccccc1)C(=S)Nc1ccccc1,.,.,.
COc1ccc(/C=C/c2cc[n+](C)c3ccccc23)cc1OC,.,/,.
COc1ccccc1Nc1nn2c(=O)c3ccc(C(=O)NCc4ccc(F)cc4)cc3nc2s1,?,/,13µM
CCCc1cc(=O)oc2cc(C)cc(OCC(=O)NCCCN3CCOCC3)c12,/,.,/
Cc1ccccc1Cn1c(=N)n(CC(=O)c2ccc([N+](=O)[O-])cc2)c2ccccc21,.,.,.
CCN(C(=O)c1cc2c(s1)-c1ccccc1S(=O)(=O)C2)c1cc(OC)ccc1OC,.,10µM,.
O=C(NCCN1CCOCC1)c1cnn(-c2ncc3c(n2)-c2ccccc2CC3)c1C1CC1,.,/,.
Cc1ccccc1-n1c2nc(=O)[nH]c(=O)c-2cc2c(Cl)cccc21,.,/,.
CCc1ccc(NC(=O)c2cnc(N3CCN(c4ccccn4)CC3)c3ccccc23)cc1,?,4.5µM,.
CSc1nnc(CNC(=O)c2c(-c3ccccc3)noc2C)n1-c1ccc(F)cc1,.,/,.

# Compound activity: PubChem BioAssay, National Center for Advancing Translational Sciences (NCATS)
